In PubChem BioAssay (NCI) one finds growth data, which are given here for 22 molecules.

Among the test systems are NCI-H322M lung; HOP-62 NSCLC; NCI-H460 lung; NCI-H522 lung; 786-0 renal; COLO 205 colon; NCI-H226 lung; A549/ATCC NSCLC; HOP-92 NSCLC.
What all share (assay): NCI-60 one-dose screen, 48 h (100 = growth as untreated, 0 = no growth, -100 = all killed)
Common to all, as to details: 10 µM

Compounds without any hit were thinned out: in the full panel of roughly 83,000, 20% have a hit.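 Single-concentration screen, 48 h exposure, 96-well plates. Endpoint: percent growth. Below 10 = active.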 Unmarked numbers belong to inactive results. Calls of active or inactive are those of the source.

Turning to `CC(=O)c1ccc(N=C(C#N)C2=C(O)c3ccccc3C2=O)cc1`, the growth is 100% with NCI-H322M lung; 100% with HOP-62 NSCLC; 101% in the assay on NCI-H460 lung; 78.6% in the assay on NCI-H522 lung; 103% in the assay with 786-0 renal; 111% with COLO 205 colon.
Take `O=[N+]([O-])c1ccc(-c2ncc(-c3ccc(Br)cc3)o2)cc1`: the growth in the assay on NCI-H226 lung was 107%; with NCI-H322M lung it was 110%; with HOP-62 NSCLC, 114%; in the assay on NCI-H460 lung, 73.4%; in the assay on NCI-H522 lung it was -2.2% (active); in the assay on A549/ATCC NSCLC, 30.5%. Besides, the results for the growth in the assay with 786-0 renal and in the assay with COLO 205 colon were 97.3% and 134%, respectively.
Consider `O=[N+]([O-])c1ccccc1S(=O)c1ccccc1[N+](=O)[O-]`, for which the growth is 111% with NCI-H226 lung; 95.5% in the assay on NCI-H322M lung; 108% with HOP-62 NSCLC; 105% in the assay with NCI-H460 lung; 76.2% with HOP-92 NSCLC; 101% with A549/ATCC NSCLC. For the same molecule, the growth in the assay on 786-0 renal is 111%; in the assay with COLO 205 colon it was 106%.
Turning to `COc1cc(CCN=Cc2ccccc2O)c([N+](=O)[O-])cc1OC`, the growth with NCI-H226 lung was 104%; in the assay with NCI-H322M lung it was 101%; with HOP-62 NSCLC, 91.9%; in the assay on NCI-H460 lung, 108%; in the assay on A549/ATCC NSCLC, 102%; in the assay with 786-0 renal it was 92.6%. For the same molecule, the growth in the assay on COLO 205 colon is 110%.
Consider `COc1cc(C(N)=O)cc(OC)c1OC`, for which the growth in the assay with NCI-H226 lung is 102%; in the assay with NCI-H322M lung, 106%; in the assay on HOP-62 NSCLC it was 99.6%; with NCI-H460 lung it was 111%; in the assay on NCI-H522 lung, 102%; in the assay with 786-0 renal, 108%. For the same molecule, the growth in the assay with COLO 205 colon is 101%.
As for `O=C(Nc1ccccc1)OCCc1ccccc1`, the growth in the assay with NCI-H226 lung was 103%; in the assay with NCI-H322M lung, 116%; with HOP-62 NSCLC, 103%; with NCI-H460 lung, 103%; in the assay with A549/ATCC NSCLC, 102%; in the assay on 786-0 renal, 97.2%. Besides, the growth in the assay on COLO 205 colon was 119%.
On to `CCOC(=O)c1ccc(NC(=S)P(=O)(c2ccccc2)c2ccccc2)cc1`, for which the growth was 94.7% in the assay with NCI-H322M lung; 105% with HOP-62 NSCLC; 71.3% in the assay on NCI-H460 lung; 78.1% in the assay on HOP-92 NSCLC; 113% in the assay on NCI-H522 lung; 103% in the assay with A549/ATCC NSCLC. In addition, the growth with 786-0 renal was 101%; in the assay with COLO 205 colon it was 115%.
With `Brc1cnc2ccccc2c1`, the growth in the assay on NCI-H226 lung is 105%; with NCI-H322M lung it was 106%; in the assay on HOP-62 NSCLC, 100%; in the assay on NCI-H460 lung, 109%; with A549/ATCC NSCLC it was 104%; in the assay with 786-0 renal, 109%. In the assay on COLO 205 colon, the growth is 100%.
With `Nc1ncnc2[nH]ncc12`, the growth with NCI-H226 lung is 34.8%; in the assay with NCI-H322M lung, 0.523% (active); in the assay with HOP-62 NSCLC it was 20.9%; in the assay on NCI-H460 lung, 12.3%; with HOP-92 NSCLC, -21.4% (active); in the assay with A549/ATCC NSCLC, 23%. In the assay on COLO 205 colon, the growth was 10.8%.
Consider `O=C(NN=C1CCCCC1)C(=O)NN=C1CCCCC1`, for which the growth in the assay on NCI-H226 lung is 101%; with NCI-H322M lung, 124%; in the assay with HOP-62 NSCLC, 98.1%; in the assay on NCI-H460 lung it was 117%; in the assay with NCI-H522 lung, 98.7%; in the assay on A549/ATCC NSCLC it was 116%. Besides, the growth in the assay on 786-0 renal was 105%; in the assay on COLO 205 colon, 106%.
As for `CC(C)=CC(=O)OC(=O)C=C(C)C`, the growth with NCI-H226 lung is 93.5%; in the assay with NCI-H322M lung, 104%; in the assay with HOP-62 NSCLC, 103%; in the assay on NCI-H460 lung, 106%; with 786-0 renal, 106%; in the assay on COLO 205 colon, 113%.
With `O=C(Cc1ccccc1)Cc1ccccc1`, the growth in the assay on NCI-H226 lung is 100%; in the assay on NCI-H322M lung, 104%; in the assay with HOP-62 NSCLC it was 110%; with NCI-H460 lung it was 102%; in the assay on NCI-H522 lung, 97%; in the assay on A549/ATCC NSCLC it was 96%. Moreover, the growth in the assay with 786-0 renal was 95.2%; with COLO 205 colon it was 110%.
Turning to `CCN(CC)CCCC(C)Nc1ccnc(/C=C/c2ccc(Cl)cc2)c1` (stereo not drawn), the growth in the assay on NCI-H226 lung is 62.6%; in the assay with NCI-H322M lung, 21.3%; with HOP-62 NSCLC it was 38.4%; in the assay on NCI-H460 lung, 9.3% (active); in the assay with HOP-92 NSCLC, -19.8% (active); in the assay on NCI-H522 lung, -38.6% (active). Also, the growth with A549/ATCC NSCLC was 9.38% (active); in the assay with 786-0 renal, 45.2%; in the assay on COLO 205 colon, -64.4% (active).
In the case of `O=C1c2ccccc2C(=O)N1OCc1ccccc1`, the growth in the assay on NCI-H226 lung was 91.4%; in the assay on NCI-H322M lung, 93.4%; in the assay on HOP-62 NSCLC, 95.4%; in the assay on NCI-H460 lung, 113%; in the assay on NCI-H522 lung it was 96.5%; with A549/ATCC NSCLC, 122%. In addition, the results for the growth with 786-0 renal and in the assay on COLO 205 colon were 99.5% and 108%, respectively.
For the molecule `O=c1[nH]n(-c2ccccc2)c(=O)cc1Cl`, the growth with NCI-H226 lung is 93.6%; with NCI-H322M lung, 114%; with HOP-62 NSCLC it was 108%; with NCI-H460 lung, 109%; with A549/ATCC NSCLC, 102%; in the assay with 786-0 renal, 103%. Besides, the growth in the assay on COLO 205 colon is 104%.
For `S=c1nn[nH]c2ccccc12`, the growth is 93.8% in the assay with NCI-H226 lung; 95.6% in the assay with NCI-H322M lung; 98% in the assay with HOP-62 NSCLC; 105% with NCI-H460 lung; 96.4% with A549/ATCC NSCLC; 111% in the assay with 786-0 renal. Moreover, the growth in the assay with COLO 205 colon was 93.4%.
For the molecule `CC1Cc2ccccc2O1` (stereo not drawn), the growth in the assay with NCI-H226 lung was 107%; in the assay on NCI-H322M lung, 131%; in the assay on HOP-62 NSCLC it was 108%; in the assay on NCI-H460 lung it was 109%; with HOP-92 NSCLC, 109%; in the assay on NCI-H522 lung it was 114%. Moreover, the figures for the growth in the assay with A549/ATCC NSCLC, with 786-0 renal and with COLO 205 colon were 103%, 109% and 110%, respectively.
In the case of `Nc1ccc(NC(=O)c2cccc(N)c2)cc1`, the growth in the assay on NCI-H226 lung is 99.1%; in the assay with NCI-H322M lung, 95.2%; with HOP-62 NSCLC, 86.5%; with NCI-H460 lung, 101%; in the assay with HOP-92 NSCLC, 81.1%; in the assay on A549/ATCC NSCLC, 47.6%. Moreover, the growth in the assay on 786-0 renal was 101%; in the assay on COLO 205 colon, 114%.
In the case of `CC(=O)c1cc2c(cc1F)C(C)(C)CCC2(C)C`, the growth with NCI-H226 lung is 96.9%; in the assay with NCI-H322M lung, 96.8%; in the assay with HOP-62 NSCLC, 112%; in the assay with NCI-H460 lung, 107%; in the assay on HOP-92 NSCLC, 88%; with A549/ATCC NSCLC it was 89%. Also, the growth is 103% with 786-0 renal and 102% in the assay on COLO 205 colon.
Regarding `S=C1CCCCCN1`, the growth in the assay on NCI-H322M lung is 99.5%; with HOP-62 NSCLC, 92.9%; with NCI-H460 lung, 106%; with HOP-92 NSCLC it was 103%; with NCI-H522 lung it was 105%; with A549/ATCC NSCLC, 101%. The results for the growth with 786-0 renal and with COLO 205 colon were 107% and 111%, respectively.
For the molecule `COC(=O)Nc1nc2ccc(C(=O)c3cccs3)cc2[nH]1`, the growth in the assay with NCI-H226 lung was 0.146% (active); with NCI-H460 lung it was 7.45% (active); in the assay with HOP-92 NSCLC, 63.9%; in the assay with A549/ATCC NSCLC it was 19.5%; in the assay with 786-0 renal, 19%; in the assay with COLO 205 colon it was -40% (active).
`COc1ccc(/C=C/c2cccc[n+]2C)cc1`: the growth in the assay on NCI-H226 lung is 101%; in the assay with NCI-H322M lung, 93.5%; with HOP-62 NSCLC, 77.5%; in the assay with NCI-H460 lung, 106%; with 786-0 renal, 94.3%; with COLO 205 colon, 42.1%.
